Among the data in PMC12820563, “FoxP3 forms a head-to-head dimer in vivo and stabilizes its multimerization on adjacent microsatellites” are binding signal values, retold here.

The full ranking holds about 16,000 sequences; the median of “rpm ratio (pull-down/input)” is about 0.5, and the highest 2% start at about 5.5. Many of the other results were omitted from the sample, so the highest values are more common in it than they were.

The target of the experiment is T1, MBP-FoxP3dN (Mus musculus, UniProt Q99JB6 188-423).
T1 sequence: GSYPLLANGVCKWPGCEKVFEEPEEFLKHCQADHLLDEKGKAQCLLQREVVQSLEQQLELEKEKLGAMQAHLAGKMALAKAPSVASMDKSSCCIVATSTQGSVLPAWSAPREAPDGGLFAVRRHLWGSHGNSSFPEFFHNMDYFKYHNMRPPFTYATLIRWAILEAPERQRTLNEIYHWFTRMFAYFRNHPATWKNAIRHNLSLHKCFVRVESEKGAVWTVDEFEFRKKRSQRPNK
As to the kind of experiment: PD-seq (MBP pull-down with sequencing); 20 mM Tris-HCl pH 7.5, 100 mM NaCl, 1.5 mM MgCl2, 0.4 uM protein, 0.1 uM dsDNA library, 30 min, room temperature, amylose pull-down; high values mean tight binding. The settings on record: protein: recombinant; tags: His6-MBP; chain copies: 2; dsDNA, one strand shown. In outline: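 A degenerate double-stranded DNA library, filled in with Klenow, was added at 0.1 µM to 0.4 µM His6-MBP-tagged mouse FoxP3 or FoxP1 fragment lacking the N-terminus, expressed in E. coli. Incubation lasted 30 min at room temperature in Tris pH 7.5 buffer with NaCl and MgCl2, after which complexes were collected on amylose resin, washed three times, digested with proteinase K to free the DNA, barcoded by PCR and sequenced by Illumina. Binding is the pooled-replicate reads-per-million enrichment of pull-down over input.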
As for “GATGATTGTTCTCCCAGCTGATGAATTTCGTCAATCGAGTAAACAAATTTTCCTAATCTTTCTGTTCAAGCGCCATCTAC”, the binding signal was 0.411 RPM ratio (pull-down/input).
With “GATGATTGTTCTCCCAGCTGATGAATTGTGCCTTTCGAGTAAACAAATTTTCCTAATCTTTCTGTTCAAGCGCCATCTAC”, the binding signal was 6.1 RPM ratio (pull-down/input).
For “GATGATTGTTCTCCCAGCTGATGAATTGTGATGTTCGAGTAAACAAATTTTCCTAATCTTTCTGTTCAAGCGCCATCTAC”, the binding signal was 4.21 RPM ratio (pull-down/input).
Take “GATGATTGTTCTCCCAGCTGATGAATTATATGCGTCGAGTAAACAAATTTTCCTAATCTTTCTGTTCAAGCGCCATCTAC”: the binding signal was 1.07 RPM ratio (pull-down/input).
In the case of “GATGATTGTTCTCCCAGCTGATGAATTACGCCTCTCGAGTAAACAAATTTTCCTAATCTTTCTGTTCAAGCGCCATCTAC” it was 5.99 RPM ratio (pull-down/input).
Regarding “GATGATTGTTCTCCCAGCTGATGAATTCGCCCACTCGAGTAAACAAATTTTCCTAATCTTTCTGTTCAAGCGCCATCTAC”, the binding signal was 0.406 RPM ratio (pull-down/input).
“GATGATTGTTCTCCCAGCTGATGAATTAAATTTCTCGAGTAAACAAATTTTCCTAATCTTTCTGTTCAAGCGCCATCTAC”: the binding signal is 0.664 RPM ratio (pull-down/input).
On to “GATGATTGTTCTCCCAGCTGATGAATTCGCATGATCGAGTAAACAAATTTTCCTAATCTTTCTGTTCAAGCGCCATCTAC”, for which the binding signal is 0.877 RPM ratio (pull-down/input).
As for “GATGATTGTTCTCCCAGCTGATGAATTGAGACTTTCGAGTAAACAAATTTTCCTAATCTTTCTGTTCAAGCGCCATCTAC”, the binding signal was 1.22 RPM ratio (pull-down/input).
Regarding “GATGATTGTTCTCCCAGCTGATGAATTTTTGCACTCGAGTAAACAAATTTTCCTAATCTTTCTGTTCAAGCGCCATCTAC”, the binding signal was 0.699 RPM ratio (pull-down/input).
Consider “GATGATTGTTCTCCCAGCTGATGAATTAAATACATCGAGTAAACAAATTTTCCTAATCTTTCTGTTCAAGCGCCATCTAC”, for which the binding signal was 0.687 RPM ratio (pull-down/input).
In the case of “GATGATTGTTCTCCCAGCTGATGAATTGAATATTTCGAGTAAACAAATTTTCCTAATCTTTCTGTTCAAGCGCCATCTAC” it was 0.671 RPM ratio (pull-down/input); in that of “GATGATTGTTCTCCCAGCTGATGAATTCCTGAATTCGAGTAAACAAATTTTCCTAATCTTTCTGTTCAAGCGCCATCTAC”, 0.481 RPM ratio (pull-down/input).
On to “GATGATTGTTCTCCCAGCTGATGAATTAATGAATTCGAGTAAACAAATTTTCCTAATCTTTCTGTTCAAGCGCCATCTAC”, for which the binding signal was 0.682 RPM ratio (pull-down/input).
Consider “GATGATTGTTCTCCCAGCTGATGAATTGTTGTTCTCGAGTAAACAAATTTTCCTAATCTTTCTGTTCAAGCGCCATCTAC”, for which the binding signal is 7.17 RPM ratio (pull-down/input).
In the case of “GATGATTGTTCTCCCAGCTGATGAATTCCTCGCATCGAGTAAACAAATTTTCCTAATCTTTCTGTTCAAGCGCCATCTAC”, the binding signal was 0.768 RPM ratio (pull-down/input).
Regarding “GATGATTGTTCTCCCAGCTGATGAATTGGACGACTCGAGTAAACAAATTTTCCTAATCTTTCTGTTCAAGCGCCATCTAC”, the binding signal was 0.259 RPM ratio (pull-down/input).
For “GATGATTGTTCTCCCAGCTGATGAATTGGGGGAGTCGAGTAAACAAATTTTCCTAATCTTTCTGTTCAAGCGCCATCTAC”, the binding signal was 0.355 RPM ratio (pull-down/input).
In the case of “GATGATTGTTCTCCCAGCTGATGAATTGTTTTAGTCGAGTAAACAAATTTTCCTAATCTTTCTGTTCAAGCGCCATCTAC”, the binding signal is 1.21 RPM ratio (pull-down/input).
On to “GATGATTGTTCTCCCAGCTGATGAATTAGCTGGCTCGAGTAAACAAATTTTCCTAATCTTTCTGTTCAAGCGCCATCTAC”, for which the binding signal was 0.476 RPM ratio (pull-down/input).
“GATGATTGTTCTCCCAGCTGATGAATTTGGATACTCGAGTAAACAAATTTTCCTAATCTTTCTGTTCAAGCGCCATCTAC”: the binding signal is 1.85 RPM ratio (pull-down/input).
Consider “GATGATTGTTCTCCCAGCTGATGAATTTTGCTGTTCGAGTAAACAAATTTTCCTAATCTTTCTGTTCAAGCGCCATCTAC”, for which the binding signal is 5.2 RPM ratio (pull-down/input).
For “GATGATTGTTCTCCCAGCTGATGAATTCTTTGATTCGAGTAAACAAATTTTCCTAATCTTTCTGTTCAAGCGCCATCTAC”, the binding signal was 0.276 RPM ratio (pull-down/input).
The result for “GATGATTGTTCTCCCAGCTGATGAATTTCATGATTCGAGTAAACAAATTTTCCTAATCTTTCTGTTCAAGCGCCATCTAC” reads 0.692 RPM ratio (pull-down/input); that for “GATGATTGTTCTCCCAGCTGATGAATTTGCTGTTTCGAGTAAACAAATTTTCCTAATCTTTCTGTTCAAGCGCCATCTAC”, 6.28 RPM ratio (pull-down/input).
As for “GATGATTGTTCTCCCAGCTGATGAATTAAGCATCTCGAGTAAACAAATTTTCCTAATCTTTCTGTTCAAGCGCCATCTAC”, the binding signal is 6.6 RPM ratio (pull-down/input).
Turning to “GATGATTGTTCTCCCAGCTGATGAATTTCCACGTTCGAGTAAACAAATTTTCCTAATCTTTCTGTTCAAGCGCCATCTAC”, the binding signal was 0.311 RPM ratio (pull-down/input).
For “GATGATTGTTCTCCCAGCTGATGAATTTATTATGTCGAGTAAACAAATTTTCCTAATCTTTCTGTTCAAGCGCCATCTAC”, the binding signal was 5.83 RPM ratio (pull-down/input).
For “GATGATTGTTCTCCCAGCTGATGAATTCCGGCATTCGAGTAAACAAATTTTCCTAATCTTTCTGTTCAAGCGCCATCTAC”, the binding signal is 4.43 RPM ratio (pull-down/input).
As for “GATGATTGTTCTCCCAGCTGATGAATTTTTATTGTCGAGTAAACAAATTTTCCTAATCTTTCTGTTCAAGCGCCATCTAC”, the binding signal was 0.972 RPM ratio (pull-down/input).
As for “GATGATTGTTCTCCCAGCTGATGAATTGAAGCATTCGAGTAAACAAATTTTCCTAATCTTTCTGTTCAAGCGCCATCTAC”, the binding signal was 4.38 RPM ratio (pull-down/input).
On to “GATGATTGTTCTCCCAGCTGATGAATTGTTTATCTCGAGTAAACAAATTTTCCTAATCTTTCTGTTCAAGCGCCATCTAC”, for which the binding signal was 6.57 RPM ratio (pull-down/input).
